# Results published in PubChem BioAssay (EPA / NIEHS).
# Activity calls are given as the source filed them. How the source made its calls: active means hit-call score of the fitted dose curve at least 0.9, where 1 is the maximum; inactive means score below 0.9.
# What was measured:
# [1] = ATG_GLI_CIS: Attagene CIS-FACTORIAL HepG2 Assay for human Zinc Finger Protein GLI1 (AID 2282945); conditions: HepG2, Attagene cis-factorial reporter mRNA, GLI element; actives raise or lower the signal
# In short: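 Transiently transfected HepG2 cells report endogenous transcription factor activity via cis-element-driven reporter units. After 24 h compound exposure, reporter mRNA was measured by RT-PCR with capillary electrophoresis; bidirectional fitting against DMSO baseline.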
# [2] = ATG_M_32_CIS: Attagene CIS-FACTORIAL HepG2 Assay for M32 Transcription Factor (Internal Marker) (AID 2282949); conditions: HepG2 Attagene cis-factorial M32 reporter, mRNA; actives raise or lower the signal;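 further: background control marker of the multiplexed CIS panel rather than a real target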
# In short: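 Using DMSO as baseline, bidirectional curve fits were applied to reporter mRNA signals. These came from transiently transfected HepG2 cells exposed for 24 h, with RNA analysed by RT-PCR, FAM primer extension, HpaI digestion and CE.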
# [3] = ATG_M_06_CIS: Attagene CIS-FACTORIAL HepG2 Assay for M06 Transcription Factor (Internal Marker) (AID 2282950); conditions: HepG2 Attagene CIS-FACTORIAL M06 internal marker reporter; actives raise or lower the signal
# In short: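 Internal background marker within multiplexed cis-reporter HepG2 system. Cells transiently transfected, dosed 24 h; reporter mRNA measured by RT-PCR, HpaI digestion and capillary electrophoresis. Bidirectional fit relative to DMSO.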
# [4] = target: Hypoxia-inducible factor 1-alpha (Homo sapiens) (UniProt Q16665); experiment: ATG_HIF1a_CIS: Attagene CIS-FACTORIAL HepG2 Assay for human Hypoxia Inducible Factor 1 (HIF1A) (AID 2282951); conditions: HepG2 Attagene cis-factorial HIF1a reporter transcription; actives raise or lower the signal
# In short: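 HepG2 cells transiently transfected with multiple cis-regulated reporter transcription units measure endogenous transcription factor activity. After 24 h exposure, reporter mRNA is quantified by RT-PCR with 6-FAM labelling, HpaI digestion and capillary electrophoresis. Bidirectional fitting against DMSO.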
# [5] = target: Hepatocyte nuclear factor 6 (Homo sapiens) (UniProt Q9UBC0); experiment: ATG_HNF6_CIS: Attagene CIS-FACTORIAL HepG2 Assay for human Hepatocyte Nuclear Factor 6 (HNF6) (AID 2282952); conditions: HepG2 Attagene cis-factorial HNF6 reporter transcription; actives raise or lower the signal
# In short: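 First, HepG2 cells were transfected with the multiplexed cis reporter library and dosed with chemical for 24 h. Next, RNA was reverse-transcribed, PCR-amplified and fluorescently labelled. Finally, HpaI-digested fragments were read by capillary electrophoresis.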
# [6] = target: Heat shock factor protein 1 (Homo sapiens) (UniProt Q00613); experiment: ATG_HSE_CIS: Attagene CIS-FACTORIAL HepG2 Assay for human Heat Shock Transcription Factor 1 (HSE) (AID 2282953); conditions: HepG2 HSE cis-reporter, Attagene RNA transcription; actives raise or lower the signal
# In short: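 HepG2 cells transfected with cis-promoter reporter units sensing endogenous transcription factor activity; reporter mRNA quantified 24 h post-dose by RT-PCR and capillary electrophoresis of 6-FAM-labelled products. Bidirectional fitting against DMSO.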
# [7] = ATG_MRE_CIS: Attagene CIS-FACTORIAL HepG2 Assay for human Metal Responsive Element (MRE) (AID 2282954); conditions: HepG2 MRE cis-reporter transcription, Attagene multiplex; actives raise or lower the signal
# In short: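 RT-PCR/capillary electrophoresis readout of reporter mRNA, 24 h post-dosing, in HepG2 cells transfected with multiplexed cis-regulated reporter constructs. Gain or loss of signal fitted bidirectionally against DMSO baseline.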
# [8] = ATG_PBREM_CIS: Attagene CIS-FACTORIAL HepG2 Assay for human Phenobarbital-responsive Enhancer Module (PBREM) (AID 2282955); conditions: HepG2 PBREM cis-reporter, Attagene multiplexed transcription; actives raise or lower the signal
# In short: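 HepG2 cells transiently transfected with multiple cis-regulated reporter units measure endogenous transcription factor activity; 24 h compound exposure. Reporter mRNA quantified by RT-PCR, fluorescent labelling, HpaI digestion and capillary electrophoresis; bidirectional fit versus DMSO.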
# [9] = target: Paired box protein Pax-6 (Homo sapiens) (UniProt P26367); experiment: ATG_Pax6_CIS: Attagene CIS-FACTORIAL HepG2 Assay for human Paired Box 6 (PAX6) (AID 2282956); conditions: HepG2 CIS-FACTORIAL PAX6 reporter transcription, RNA readout; actives raise or lower the signal
# In short: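 Fluorescent RT-PCR products separated by capillary electrophoresis report PAX6-linked promoter mRNA in HepG2 cells 24 h post-dose. Curves fitted bidirectionally, DMSO as negative control.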
# [10] = ATG_PXRE_CIS: Attagene CIS-FACTORIAL HepG2 Assay for human Pregnane X Receptor Element (PXRE) (AID 2282957); conditions: HepG2 Attagene CIS-FACTORIAL PXRE reporter, mRNA; actives raise or lower the signal
# In short: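 After a 24 h chemical incubation, total RNA from transfected HepG2 cells was reverse-transcribed and reporter cDNA amplified, FAM-labeled, HpaI-digested and sized by capillary electrophoresis. DMSO served as baseline for bidirectional curve fitting.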
# [11] = ATG_PPRE_CIS: Attagene CIS-FACTORIAL HepG2 Assay for human Peroxisome Proliferator-activated Response Element (PPRE) (AID 2282958); conditions: HepG2 PPRE cis-element reporter, Attagene transcription factor profiling; actives raise or lower the signal
# In short: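 HepG2 cells are transiently transfected with multiplexed cis-promoter reporter units to report endogenous PPAR activity. After 24 h dosing, reporter mRNA is read by RT-PCR and capillary electrophoresis. Fitting is bidirectional against DMSO.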
# [12] = ATG_RORE_CIS: Attagene CIS-FACTORIAL HepG2 Assay for human RAR-related Orphan Receptor Element (RORE) (AID 2282959); conditions: HepG2 Attagene cis-factorial RORE reporter, mRNA; actives raise or lower the signal
# In short: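 HepG2 cells carrying transiently transfected cis-regulated reporter units; RORE-driven reporter mRNA quantified 24 h post-dosing by RT-PCR, 6-FAM primer extension, HpaI digestion and capillary electrophoresis. Bidirectional fit versus DMSO.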
# [13] = ATG_Sox_CIS: Attagene CIS-FACTORIAL HepG2 Assay for human SRY-box transcription factor (SOX) (AID 2282960); conditions: HepG2 Attagene cis-factorial SOX reporter, mRNA; actives raise or lower the signal
# In short: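 HepG2 cells transiently transfected with multiple cis-regulated reporter units, then dosed for 24 h. Reporter mRNA quantified by RT-PCR, fluorescent labelling, HpaI digestion and capillary electrophoresis; bidirectional fit versus DMSO.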
# [14] = target: Transcription factor Sp1 (Homo sapiens) (UniProt P08047); experiment: ATG_Sp1_CIS: Attagene CIS-FACTORIAL HepG2 Assay for human Specificity Protein 1 (Sp1) (AID 2282961); conditions: HepG2 Sp1 cis-reporter transcription, actives raise or lower the signal
# In short: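 HepG2 cells transiently transfected with multiplexed cis-regulated reporter constructs, chemical exposure 24 h. Reporter mRNA quantified by RT-PCR with capillary electrophoresis; bidirectional fit relative to DMSO.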
# [15] = ATG_SREBP_CIS: Attagene CIS-FACTORIAL HepG2 Assay for human Sterol Regulatory Element Binding (SREBP) (AID 2282962); conditions: HepG2 Attagene cis-factorial SREBP reporter, mRNA; actives raise or lower the signal
# In short: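 Endogenous factor activity is measured in HepG2 through multiplexed reporter units under cis-element control. Following a 24 h incubation, reporter transcripts are reverse-transcribed, PCR-amplified and sized by capillary electrophoresis; activity is fitted in both directions relative to DMSO.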
# [16] = target: Signal transducer and activator of transcription 3 (Homo sapiens) (UniProt P40763); experiment: ATG_STAT3_CIS: Attagene CIS-FACTORIAL HepG2 Assay for human Signal Transducer and Activator of Transcription 3 (STAT3) (AID 2282963); conditions: HepG2, Attagene cis-factorial STAT3 reporter transcription; actives raise or lower the signal
# In short: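 Readout: fluorescent reporter mRNA fragments resolved by capillary electrophoresis. Setup: HepG2 transfected with MRTUs reporting endogenous transcription-factor activity, dosed 24 h. Gain or loss of signal fitted bidirectionally against DMSO control.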
# [17] = ATG_TA_CIS: Attagene CIS-FACTORIAL HepG2 Assay for human TA Basal Promoter (AID 2282964); conditions: HepG2 Attagene CIS-factorial TA basal promoter reporter; actives raise or lower the signal
# In short: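 HepG2 cells transiently transfected with multiple reporter units under cis promoter elements, reporting endogenous transcription factor activity; this endpoint tracks the TA basal promoter as background control. Reporter mRNA after 24 h dosing measured by RT-PCR/capillary electrophoresis; bidirectional fits versus DMSO.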
# [18] = ATG_ISRE_CIS: Attagene CIS-FACTORIAL HepG2 Assay for human Interferon Regulatory Factor 1 (IRF1) binding to an Interferon-Stimulated Response Element (ISRE) (AID 2282948); conditions: HepG2 ISRE cis-reporter (Attagene), mRNA transcription readout; actives raise or lower the signal
# In short: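 Multiplexed mRNA reporter readout in human liver HepG2 cells: cis-element-driven reporters transfected, compound added for 24 h, transcripts amplified, fluorescently labelled and sized by capillary electrophoresis; curve fitting bidirectional against DMSO.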
# Paired box protein Pax-6 (Homo sapiens), sequence (P26367 whole entry, looked up): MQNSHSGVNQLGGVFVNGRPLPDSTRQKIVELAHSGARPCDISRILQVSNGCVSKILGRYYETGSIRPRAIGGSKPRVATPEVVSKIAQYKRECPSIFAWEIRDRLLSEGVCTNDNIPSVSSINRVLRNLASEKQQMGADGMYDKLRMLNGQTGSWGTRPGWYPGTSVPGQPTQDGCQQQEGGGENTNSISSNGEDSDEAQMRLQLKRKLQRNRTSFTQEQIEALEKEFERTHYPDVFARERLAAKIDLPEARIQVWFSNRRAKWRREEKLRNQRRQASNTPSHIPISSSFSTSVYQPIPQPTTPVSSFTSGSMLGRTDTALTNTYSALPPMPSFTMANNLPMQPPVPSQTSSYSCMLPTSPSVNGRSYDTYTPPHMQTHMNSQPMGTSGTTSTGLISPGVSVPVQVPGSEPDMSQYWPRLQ
# Signal transducer and activator of transcription 3 (Homo sapiens), sequence (P40763 whole entry, looked up, the tested form may be a part): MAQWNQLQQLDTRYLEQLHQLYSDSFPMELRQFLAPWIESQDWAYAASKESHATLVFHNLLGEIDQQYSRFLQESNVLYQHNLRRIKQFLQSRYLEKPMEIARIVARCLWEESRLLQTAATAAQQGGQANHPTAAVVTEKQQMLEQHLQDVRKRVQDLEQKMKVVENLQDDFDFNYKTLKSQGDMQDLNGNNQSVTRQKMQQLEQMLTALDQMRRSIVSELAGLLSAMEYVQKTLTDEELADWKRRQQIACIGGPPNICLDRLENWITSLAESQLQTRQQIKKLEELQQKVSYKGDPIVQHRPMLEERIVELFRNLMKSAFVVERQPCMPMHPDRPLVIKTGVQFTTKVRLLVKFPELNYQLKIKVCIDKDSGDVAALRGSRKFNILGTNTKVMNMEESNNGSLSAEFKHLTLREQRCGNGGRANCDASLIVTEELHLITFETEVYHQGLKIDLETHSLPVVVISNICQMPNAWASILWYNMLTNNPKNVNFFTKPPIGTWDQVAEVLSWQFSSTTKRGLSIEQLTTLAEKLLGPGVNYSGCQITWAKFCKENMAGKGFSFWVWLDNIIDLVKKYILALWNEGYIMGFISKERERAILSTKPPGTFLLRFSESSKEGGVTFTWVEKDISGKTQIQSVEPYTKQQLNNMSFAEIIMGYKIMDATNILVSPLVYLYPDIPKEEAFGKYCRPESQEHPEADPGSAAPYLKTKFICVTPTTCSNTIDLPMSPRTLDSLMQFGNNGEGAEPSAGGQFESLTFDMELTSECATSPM
# Hepatocyte nuclear factor 6 (Homo sapiens), sequence (Q9UBC0 whole entry, looked up, the tested form may be a part): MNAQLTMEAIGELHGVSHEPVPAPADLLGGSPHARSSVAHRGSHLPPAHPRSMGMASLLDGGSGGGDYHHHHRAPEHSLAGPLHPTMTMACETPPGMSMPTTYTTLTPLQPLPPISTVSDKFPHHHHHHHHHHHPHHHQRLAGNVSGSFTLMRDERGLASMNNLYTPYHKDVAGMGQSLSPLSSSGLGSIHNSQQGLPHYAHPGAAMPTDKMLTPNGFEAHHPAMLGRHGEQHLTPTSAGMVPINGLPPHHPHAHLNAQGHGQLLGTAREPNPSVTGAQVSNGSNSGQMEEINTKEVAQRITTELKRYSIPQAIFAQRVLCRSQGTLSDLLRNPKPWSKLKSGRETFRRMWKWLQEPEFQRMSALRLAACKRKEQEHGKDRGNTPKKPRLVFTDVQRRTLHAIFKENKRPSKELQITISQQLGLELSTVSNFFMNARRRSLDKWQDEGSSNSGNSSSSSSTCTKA
# Heat shock factor protein 1 (Homo sapiens), sequence (Q00613 whole entry, looked up): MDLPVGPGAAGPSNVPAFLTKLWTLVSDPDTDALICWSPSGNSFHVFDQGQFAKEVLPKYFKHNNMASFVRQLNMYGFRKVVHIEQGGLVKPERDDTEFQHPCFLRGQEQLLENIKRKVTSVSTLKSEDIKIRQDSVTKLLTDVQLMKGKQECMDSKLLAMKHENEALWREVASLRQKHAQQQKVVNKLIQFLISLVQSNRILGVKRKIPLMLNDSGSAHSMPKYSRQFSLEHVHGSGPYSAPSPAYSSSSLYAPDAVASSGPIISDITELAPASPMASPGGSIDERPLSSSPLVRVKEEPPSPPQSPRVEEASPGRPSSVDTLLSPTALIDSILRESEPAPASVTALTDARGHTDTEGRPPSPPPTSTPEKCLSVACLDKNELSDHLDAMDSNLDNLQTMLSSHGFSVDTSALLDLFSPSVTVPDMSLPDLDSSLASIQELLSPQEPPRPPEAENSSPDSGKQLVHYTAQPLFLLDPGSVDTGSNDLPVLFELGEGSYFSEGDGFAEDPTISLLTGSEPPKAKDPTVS
# Hypoxia-inducible factor 1-alpha (Homo sapiens), sequence (Q16665 whole entry, looked up): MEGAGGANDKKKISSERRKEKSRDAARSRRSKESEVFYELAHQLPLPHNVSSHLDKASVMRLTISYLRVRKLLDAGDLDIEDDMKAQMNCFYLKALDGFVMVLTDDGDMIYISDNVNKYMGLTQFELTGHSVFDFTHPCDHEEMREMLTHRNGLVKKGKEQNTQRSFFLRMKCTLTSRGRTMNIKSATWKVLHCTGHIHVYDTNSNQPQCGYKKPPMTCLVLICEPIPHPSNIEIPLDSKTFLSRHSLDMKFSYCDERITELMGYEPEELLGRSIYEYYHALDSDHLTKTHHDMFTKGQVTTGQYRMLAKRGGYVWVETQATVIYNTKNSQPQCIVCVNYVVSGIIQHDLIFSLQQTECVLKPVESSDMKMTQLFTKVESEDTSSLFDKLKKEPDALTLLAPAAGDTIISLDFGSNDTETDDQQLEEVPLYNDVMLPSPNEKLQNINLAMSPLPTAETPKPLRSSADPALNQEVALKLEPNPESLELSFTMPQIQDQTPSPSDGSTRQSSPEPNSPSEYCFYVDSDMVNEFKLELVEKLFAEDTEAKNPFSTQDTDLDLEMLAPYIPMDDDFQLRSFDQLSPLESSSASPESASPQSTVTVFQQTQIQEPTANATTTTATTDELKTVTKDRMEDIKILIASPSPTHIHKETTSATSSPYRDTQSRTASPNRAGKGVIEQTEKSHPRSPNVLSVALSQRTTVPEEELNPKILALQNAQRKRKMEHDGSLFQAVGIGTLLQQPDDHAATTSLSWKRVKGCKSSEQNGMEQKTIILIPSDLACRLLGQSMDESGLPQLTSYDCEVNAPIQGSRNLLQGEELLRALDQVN
# Transcription factor Sp1 (Homo sapiens), sequence (P08047 whole entry, looked up): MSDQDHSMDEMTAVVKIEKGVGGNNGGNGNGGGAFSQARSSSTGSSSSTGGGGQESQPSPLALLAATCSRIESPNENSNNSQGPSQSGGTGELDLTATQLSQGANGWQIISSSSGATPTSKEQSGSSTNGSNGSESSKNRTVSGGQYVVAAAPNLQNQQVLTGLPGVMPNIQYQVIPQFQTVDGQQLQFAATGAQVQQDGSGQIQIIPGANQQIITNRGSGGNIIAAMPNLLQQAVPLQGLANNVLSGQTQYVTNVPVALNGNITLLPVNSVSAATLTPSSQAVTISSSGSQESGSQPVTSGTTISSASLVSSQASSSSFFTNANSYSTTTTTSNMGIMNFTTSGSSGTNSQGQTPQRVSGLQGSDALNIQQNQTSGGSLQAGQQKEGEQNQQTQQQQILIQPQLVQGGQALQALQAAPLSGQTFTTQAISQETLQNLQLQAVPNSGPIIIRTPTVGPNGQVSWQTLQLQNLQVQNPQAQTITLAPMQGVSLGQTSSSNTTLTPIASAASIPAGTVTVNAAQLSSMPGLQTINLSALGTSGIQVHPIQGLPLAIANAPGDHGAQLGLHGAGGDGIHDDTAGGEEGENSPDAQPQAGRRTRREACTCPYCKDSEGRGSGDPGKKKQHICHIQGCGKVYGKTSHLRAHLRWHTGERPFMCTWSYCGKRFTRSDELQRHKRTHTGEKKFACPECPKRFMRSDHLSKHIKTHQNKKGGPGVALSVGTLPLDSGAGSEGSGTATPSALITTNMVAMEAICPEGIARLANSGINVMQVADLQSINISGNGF
compound,measurement,setting,value
Nc1cc([N+](=O)[O-])ccc1C(=O)O,outcome,[1],inactive
same,outcome,[2],inactive
same,outcome,[3],inactive
same,outcome,[4],inactive
same,outcome,[5],inactive
same,AC50,[6],75 µM (active)
same,AC50,[7],71 µM (active)
same,outcome,[8],inactive
same,outcome,[9],inactive
same,AC50,[10],64.5 µM (active)
same,outcome,[11],inactive
same,outcome,[12],inactive
same,outcome,[13],inactive
same,outcome,[14],inactive
same,outcome,[15],inactive
same,outcome,[16],inactive
same,outcome,[17],inactive
O=[N+]([O-])c1cc(N(CCO)CCO)ccc1NCCO,outcome,[1],inactive
same,outcome,[18],inactive
same,outcome,[2],inactive
same,outcome,[3],inactive
same,outcome,[4],inactive
same,outcome,[5],inactive
same,outcome,[7],inactive
same,outcome,[9],inactive
same,outcome,[10],inactive
same,outcome,[12],inactive
same,outcome,[13],inactive
same,outcome,[14],inactive
same,outcome,[15],inactive
same,outcome,[16],inactive
same,outcome,[17],inactive
CC(C)=CC(=O)O,outcome,[1],inactive
same,outcome,[18],inactive
same,outcome,[3],inactive
same,outcome,[4],inactive
same,outcome,[5],inactive
same,outcome,[11],inactive
same,outcome,[12],inactive
same,outcome,[13],inactive
same,outcome,[14],inactive
same,outcome,[16],inactive
same,outcome,[17],inactive
ClCCOCCOCCCl,outcome,[1],inactive
same,outcome,[2],inactive
same,outcome,[3],inactive
same,outcome,[4],inactive
same,outcome,[5],inactive
same,outcome,[7],inactive
same,outcome,[9],inactive
same,outcome,[11],inactive
same,outcome,[12],inactive
same,outcome,[13],inactive
same,outcome,[14],inactive
same,outcome,[15],inactive
same,outcome,[16],inactive
same,outcome,[17],inactive
CC(=O)OC(C)(C)C1CC=C(C)CC1 (stereo not drawn),outcome,[1],inactive
same,outcome,[3],inactive
same,outcome,[4],inactive
same,outcome,[5],inactive
same,outcome,[6],inactive
same,outcome,[7],inactive
same,outcome,[8],inactive
same,outcome,[9],inactive
same,AC50,[10],36.9 µM (active)
same,outcome,[11],inactive
same,outcome,[12],inactive
same,outcome,[13],inactive
same,outcome,[14],inactive
same,outcome,[15],inactive
same,outcome,[16],inactive
same,outcome,[17],inactive
COc1ccccc1NC(=O)CC(C)=O,outcome,[1],inactive
same,outcome,[2],inactive
same,outcome,[3],inactive
same,outcome,[4],inactive
same,outcome,[5],inactive
same,outcome,[6],inactive
same,outcome,[7],inactive
same,AC50,[10],34.2 µM (active)
same,outcome,[11],inactive
same,outcome,[12],inactive
same,outcome,[13],inactive
same,outcome,[14],inactive
same,outcome,[15],inactive
same,outcome,[16],inactive
same,outcome,[17],inactive
